Measurements: ChEMBL document CHEMBL1157539, “Thousands of chemical starting points for antimalarial lead identification” (Nature, 2010)
Where “and” joins values, the source holds several entries; their conditions need not be identical. Equal entries are not always repeated.

Assays:
Assay type in all cases: functional
Plasmodium falciparum [1] = experiment: GSK_TCMDC: Inhibition of Plasmodium falciparum 3D7 in whole red blood cells, using parasite LDH activity as an index of growth. Test compounds present at 2uM
Plasmodium falciparum [2] = experiment: GSK_TCMDC: Inhibition of Plasmodium falciparum Dd2 in whole red blood cells, using parasite LDH activity as an index of growth. Test compounds present at 2uM
HepG2 = experiment: GSK_TCMDC: Percent inhibition of human HepG2 cell line. Test compounds present at 10uM.

Structure (SMILES)	Inhibition (Plasmodium falciparum [1])	Inhibition (Plasmodium falciparum [2])	Inhibition (HepG2)
COc1ccc(C(=O)c2ccc3[nH]cc(C4=CCN(C)CC4)c3c2)cc1	88%	55%	
CC[C@H]1CN2CC[C@H]1C[C@H]2[C@H](O)c1cc(N2CCCC2)nc2ccc(OC)cc12	98%	100%	0%
Fc1ccc(N(c2nc(-c3cc(F)cc(C(F)(F)F)c3)cs2)C2CCNCC2)cc1.O=C(O)C(F)(F)F	95%	10%	35%
C=C[C@H]1CN2CC[C@H]1C[C@@H]2[C@@H](O)c1ccnc2ccccc12 [CINCHONINE]	100%	2%	0%
CN1CC=C(c2c[nH]c3ccc(C(=O)c4nccs4)cc23)CC1	89%	73%	
Cc1[nH]c2ccccc2c1C1=CCN(CCCCCC23CCCc4cccc(c42)NC3=O)CC1 (stereo not drawn)	94%	91%	11%
Cl.O=C(CNC1CCCCC1)c1ccc(O)c(O)c1	100%	99%	61%
CC(=O)N(Cc1cccc(-c2cccc(CNCCc3ccccc3)c2)c1)C1CCN(Cc2ccccc2)CC1.O=C(O)C(F)(F)F	100%	57%	22%
CCOC(C(=O)OCCN(C(C)C)C(C)C)(c1ccccc1)c1ccccc1	97%	4%	4%
CCN(CC)CCCC(C)Nc1ccnc2cc(Cl)ccc12.O=P(O)(O)O.O=P(O)(O)O (stereo not drawn) [CHLOROQUINE PHOSPHATE]	100%		
Cc1[nH]c2ccccc2c1C1=CCN(CCCCCNC(=O)/C=C/c2ccc(Cl)c(Cl)c2)CC1	97%	89%	28%
CN(Cc1ccccc1)C1CCN(CCc2c[nH]c3ccc(F)cc23)CC1.O=C(O)C(F)(F)F	100%	91%	28%
CC(=O)Nc1ccc(CN2CCC(N(C)c3cc(NC(=O)c4cccs4)ccn3)CC2)cc1.O=C(O)C(F)(F)F	100%	43%	0%
Cc1ccc(/C=C/C(=O)NC2CCC(CN3CCC(c4c[nH]c5ccccc45)CC3)CC2)cc1C (stereo not drawn)	100%	71% and 91%	23% and 38%
CCC(C)(C)NC(C)C(O)c1ccc(C(F)(F)F)cc1.Cl (stereo not drawn)	97%	90%	
CCCc1cc(O)c2c3c(c(=O)oc2c1)CN(C)CC3	98%	50%	12%
CCCCCOc1ccc(CC(C)NCC(O)c2cccc(Cl)c2)cc1 (stereo not drawn)	100%	99%	0%
N=C(N)NC(=O)Nc1ccc([N+](=O)[O-])c(Cl)c1	90%	12%	
CN1CC(c2ccc(Cl)c(Cl)c2)OC1=N.I (stereo not drawn)	99%	3%	
COc1cc2c(c(OC)c1OC)C[C@H]1c3c(cc4c(c3-2)OCO4)CCN1C	84%	30%	7%
O=C(Nc1cc(C(F)(F)F)cc(C(F)(F)F)c1)NC1CCC(CN2CCC(c3c[nH]c4ccccc34)CC2)CC1 (stereo not drawn)	97% and 100%	98% and 72%	
C#CCOc1ccc(CC(C)NCC(O)c2cccc(C(F)(F)F)c2)cc1 (stereo not drawn)	93% and 90%	84% and 74%	
O=C(C=Cc1ccccc1Br)NC1CCC(CN2CCC(c3c[nH]c4ccccc34)CC2)CC1 (stereo not drawn)	100%	57% and 32%	36% and 43%
CCC1=C[C@@H]2CN(C1)Cc1c([nH]c3ccccc13)[C@@](C(=O)OC)(c1cc3c(cc1OC)N(C)[C@H]1[C@@](O)(C(=O)OC)[C@H](O)[C@]4(CC)C=CCN5CC[C@]31[C@@H]54)C2.O=S(=O)(O)O	98%	99%	
O=C(/C=C/c1ccc(Cl)c(Cl)c1)NC1CCC(CN2CCC(c3c[nH]c4cc(C(F)(F)F)ccc34)CC2)CC1 (stereo not drawn)	100% and 98%	38% and 85%	
COC(=O)c1ccc(CC(C)NCC(O)c2cccc(C(F)(F)F)c2)c(Cl)c1 (stereo not drawn)	99%	98%	0%
COCC(=O)N(Cc1cccc(-c2ccc(CNCCc3ccccc3)cc2)c1)C1CCN(Cc2ccccc2)CC1.O=C(O)C(F)(F)F	93%	45%	44%
COc1ccc(CC(C)NCC(O)c2ccc(Cl)c(Cl)c2)cc1 (stereo not drawn)	98%	96%	0%
